BRCA1 expr up = activators of BRCA1 expression. MCF7-BRCA1-FFLuc reporter, luminescence, 48 h; response scale: scaled: vehicle 0%, 10 µM genistein 100%. Potency, µM (titrated, usually from 46.1 µM), inactives show at the highest dose activation, actives largely listed as activators. 380,000 compounds, 1.1% hits. AID 624202; note: potency is the fitted concentration of half-maximal effect; nearly all actives have a fitted effect of over 80% in size
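Luminescence from a BRCA1-driven firefly luciferase in MCF7 cells was the read-out, taken 15 min after substrate addition following 48 h compound exposure at 37 °C. Data were normalized to a 10 microM genistein control and DMSO vehicle.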
Nrf2 inh = blocks Nrf2 signaling; A549 ARE-Fluc reporter, luciferase luminescence, 18-24 h; Potency, µM (highest dose often 46 µM), for inactives: at the highest dose activity change, negative = inhibition, usual class: inhibitors; 360,000 compounds, 2.1% hits; note: potency is the fitted concentration of half-maximal effect; % is set by controls: 0 for no effect and ±100 for the full control effect; nearly all actives have a fitted effect of over 60% in size
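Two sequential reads on A549 ARE_Fluc cells exposed to compound for 18-24 h: a CellTiter-Fluor fluorescence read for viability, then a luciferase luminescence read for Nrf2/ARE activity.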
p53 reactivation = mutant p53 re-activation in reporter cells; H1299 p53-A138V BP100-luciferase reporter, luminescence, 24 h; Potency, µM (top dose mostly 92.2 µM), without a hit: at the top dose activity change, positive = activation, usual class: activators; 320,000 compounds, 0.063% hits; note: potency is the fitted concentration of half-maximal effect; % of control where 0% means no effect; nearly all actives have a fitted effect of over 45% in size
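p53-null H1299 cells stably carrying temperature-sensitive p53-A138V and a BP100-luciferase reporter were pinned with compounds (4-point, 1:5 series) and held 24 hrs at 37 deg C. Luminescence was read 10 min after detection reagent.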
Nrf2 activator = activators of Nrf2 (ARE) signaling. AREc32 ARE-luciferase reporter (MCF7-derived line), luminescence, 24 h. Potency, µM (doses to about 46.1 µM), inactives show top-dose activation, actives largely listed as activators. 410,000 compounds, 0.31% hits. AID 624171; note: potency is the fitted concentration of half-maximal effect; % of control where 0% means no effect; nearly all actives have a fitted effect of over 65% in size
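Quantitative high-throughput format: AREc32 reporter cells, 1000 per well, received compound by pin transfer and were incubated 24 hr at 37 deg C, 5% CO2, before Steady-Glo luminescence detection.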
IL-2 act = IL-2 activation | IL-2 activation reporter assay, cell-based qHTS; stimulated with anti-CD3/CD4/CD28 beads; in transgenic mouse T cells | activation, % (series mostly up to about 46 µM) | 360,000 compounds, 0.065% hits | AID 652025; in the data active = activation above about 50%; inconclusive = mostly about 30% to 49%; note: 0% is about no effect
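EGFP and DsRed fluorescence is measured by plate cytometry in unstimulated transgenic mouse T cells exposed to compound for 60 minutes, then stimulated 18 hours at 37 degrees C with anti-CD3/anti-CD4 beads plus anti-CD28.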
A549 viability = counter-screen for Nrf2 inhibitors: cytotoxicity in A549 cells; A549 ARE-Fluc cells, CellTiter-Fluor viability, 18-24 h; Potency, µM (highest dose often 46 µM), inactives show at the top dose activity change, negative = cytotoxicity, most hits filed as inhibitors; 390,000 compounds, 0.16% hits; AID 504648; note: potency is the fitted concentration of half-maximal effect; % is set by controls: 0 for no effect and ±100 for the full control effect
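A549 ARE-Fluc cells in 5% FBS OPTI-MEM, 5000 cells/well, rested 2 h then exposed to compounds in concentration-response for 18-24 h at 37 °C. Viability by CellTiter-Fluor fluorescence (Ex 405/Em 525) after 30 min; luciferase luminescence (BugLite, 15 min, RT) read afterwards.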
* hit, by the source's call; ? = inconclusive; . = not tested or not shown; [ ] = another dose, or the depositor's remark. Most compounds without a hit are left out; they make up all but 3.2% or so of the library. Unless noted, calls come from the whole dose curve; as a rule, active = well fitted curve in the direction sought with a large enough effect; inconclusive = small, poorly fitted or top-dose-only effect, or another doubt; inactive = no such curve, though single readings can be large; an effect the other way counts as inactive or inconclusive.

SMILES | BRCA1 expr up | Nrf2 inh | p53 reactivation | Nrf2 activator | IL-2 act | A549 viability
CN(c1ccccc1)S(=O)(=O)c1cccc(NC(=O)CSc2nnc(N)s2)c1 | 13% | ? | -2% | 0% | 0 | -2%
O=C(CCSc1ccc(Br)cc1)c1ccc(O)cc1 | -55% | ? | ? | 16µM* | -4 | 3%
CC(=O)c1c(N2CCN(Cc3ccccc3)CC2)nc(=S)n(Cc2ccccc2)c1C | -39% | 21µM* | 1% | 1% | 0 | ?
Cn1c2cc(S(C)(=O)=O)sc2c2cnn(Cc3ccccc3F)c(=O)c21 | . | -2% | . | . | . | -4%
O=C(C1COc2ccccc2O1)N1CCc2ccccc21 (centres undefined) | 11µM* | ? | 8% | 4% | 0 | ?
COc1ccc(N(CC(=O)Nc2ccc(C)cc2)S(=O)(=O)c2c(C)noc2C)cc1 | -24% | 0% | 0% | 0% | 0 | 2%
CCOc1ccccc1-c1c2cc(O)c(=O)cc-2oc2cc(O)c(O)cc12 | -81% | ? | -11% | -1% | 15 | 18µM*
CC(=O)c1ccc(NC(=O)C2(c3ccccc3)CC2(Cl)Cl)cc1 (centres undefined) | 10µM* | 19% | 5% | 4% | 0 | 12%
Cc1ccc2ncnc(Nc3ccc(C)c(C)c3)c2c1 | -12% | 15µM* | 2% | 3% | -1 | -1%
O=C(CN(CCc1c[nH]c2ccccc12)S(=O)(=O)c1ccccc1)N1CCCCCC1 | -28% | . | . | . | . | .
Cc1ccc(C(=O)Nc2ccc(CC(=O)O)cc2)o1 | -38% | ? | -3% | -1% | 1 | -19%
COc1ccc2nc3oc(C(=O)N4CC(C)CC(C)C4)cc3cc2c1 (centres undefined) | 65% | 8% | 10% | 0% | -4 | -4%
Cn1cnc(S(=O)(=O)N2CCC(C(=O)NCc3ccc(F)cc3)CC2)c1 | . | . | . | 1% | . | 9%
COC(=O)c1ccc2c(c1)C(C)(C)C(/C=C/c1ccc(O)cc1)=[N+]2C | -97% | . | -23% | ? | -5 | ?
Nc1nnc(/C=C/c2cccc([N+](=O)[O-])c2)s1 | 16µM* | 5% | 24% | 5% | 3 | 10%
Cc1ccc(-c2nnc(SC(C)C(=O)NCc3ccco3)n2C)cc1 (centres undefined) | 5% | . | . | . | . | .
CCCN(CCC)C(=O)C1CCC(CNS(=O)(=O)c2cccc3nsnc23)CC1 (centres undefined) | 6% | 9% | -5% | 3% | -3 | 20%
O=C(CSCc1ccccc1)N1CCN(c2ccccc2)CC1 | 11µM* | 4% | ? | 0% | 0 | 2%
Cc1occc1C(=O)N/N=C/C(Br)=C\c1ccccc1 | ? | ? | ? | 14µM* | 0 | 1%
O=C(/C=C/c1ccc2c(c1)OCCO2)c1ccccc1 | 7.1µM* | ? | ? | ? | -1 | 12%
CCOc1ccc(-c2nc(CSCC(=O)N3CCN(c4cccc(OC)c4)CC3)c(C)o2)cc1 | -29% | ? | -3% | -1% | -4 | 3%
CC1CCCN(S(=O)(=O)c2ccc(C(=O)Nc3nnc(-c4ccccc4Cl)o3)cc2)C1 (centres undefined) | -77% | ? | -1% | 1% | 0 | -4%
COCc1nc2oc3ccc(F)cc3c(=O)c2cc1C(=O)OC | 4µM* | ? | 6% | 2% | -5 | 4%
Nc1[nH]ncc1N=Nc1ccc(Cl)cc1 | 11µM* | ? | 3% | 3% | -1 | -17%
O=C(NCc1ccccc1Cl)c1ccc(Cn2c(=O)c3cccn3c3cccnc32)cc1 | . | -15% | . | 4% | . | 0%
SMILES | BRCA1 expr up | Nrf2 inh | p53 reactivation | Nrf2 activator | IL-2 act | A549 viability
CC(c1ccco1)N(C)c1ncnc2ccc(-c3ccc4c(c3)OCO4)cc12 (centres undefined) | . | -7% | . | . | . | 1%
O=C(COc1ccccc1)NCC(=O)N1CCCC1 | 11% | 4% | -1% | 0% | -5 | 0%
CCOc1ccc(NC(=O)C2CCN(S(=O)(=O)c3c(C)noc3/C=C/c3ccco3)CC2)cc1 | . | 0% | . | 25% | . | 5%
O=C(CCCC(=O)c1ccc(F)cc1)c1ccc(F)cc1 | 2.5µM* | 15% | ? | 3% | -4 | 1%
N=C1C(c2nc3ccccc3s2)=C(O)CN1Cc1ccco1 | 7.1µM* | ? | ? | 8% | 3 | -9%[1.84 µM]
O=C(Nc1nc(-c2cc(F)ccc2F)cs1)C1=NN(c2ccccc2)C(=O)CC1 | -41% | 8% | 6% | 11% | -1 | -1%
COc1ccc(CNC(=O)COc2ccc(C)nc2[N+](=O)[O-])cc1 | -6% | 3% | -1% | 2% | -2 | 1%
Cc1c(NC(=O)c2ccc(Br)o2)cccc1C(=O)O | 3.5µM* | . | 11% | 2% | 0 | 5%
COCCn1c(SCc2csc(-c3ccccc3)n2)nc2ccccc21 | -62% | 21µM* | -10% | 1% | -4 | -22%
COc1ccc(N(CC(=O)Nc2cc(C)ccc2C)S(=O)(=O)c2c(C)noc2C)cc1 | -27% | ? | -3% | -1% | -2 | -6%
O=C(Cc1ccccc1)c1ccc(N2CCOCC2)cc1 | 11µM* | ? | . | 5% | 0 | 14%
Cc1cccc(CN2CC34C=CC(CC3S2(=O)=O)O4)c1 (centres undefined) | . | 21% | . | . | . | -2%
COc1ccc(CN=C2NN=C(c3ccc(Cl)cc3)CS2)cc1 | 28% | 5% | 9% | 0% | -3 | 2%
c1ccc(CN2CCC(CNc3ncnc4ccccc34)C2)cc1 (centres undefined) | -18% | 21µM* | . | 0% | 0 | -13%
CCOc1ccc(NC(=O)Nc2cc(C(C)C)c(O)cc2C)cc1 | 4% | ? | 2% | -1% | 2 | -9%
COc1ccc(-c2nc(NC(=O)c3c(C)noc3C)sc2C)cc1 | -35% | ? | 10% | 1% | -3 | -17%
Cc1nnc(N2CCN(c3cccc(Cl)c3)CC2)c2c1nnn2Cc1ccc(F)cc1 | . | 7% | . | 0% | . | 0%

Screening results from PubChem BioAssay.
